In PubChem BioAssay:
Activity calls are given as the source filed them.

How the values were obtained:
[1] = test system: PRMT1 (protein arginine N-methyltransferase 1); assay: PRMT1 binders on small-molecule microarrays, primary screen, biochemical, small-molecule microarray, 635 nm fluorescence (AID 1088); details: small-molecule microarray binding, higher = more signal;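 further: binding of Prmt1 protein to compounds spotted on small-molecule microarray slides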
[2] = yeast growth modulation, basal conditions, primary screen, YJM789 clinical isolate, OD600, 24 h (AID 1089);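 further: growth of clinical yeast isolate S. cerevisiae YJM 789 seeded 1000 cells per well; test concentration not given here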; details: S. cerevisiae YJM789 growth, higher = more signal, called active from +8 up or from −8 down
[3] = fission yeast growth modulation, primary screen, strain 972, OD600, 24 h, no modulator (AID 1090);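 further: basal condition with compound alone and no growth modifier present; test concentration not given here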; details: S. pombe 972 growth, higher = more signal, called active from +8 up or from −8 down
[4] = S. cerevisiae growth modulation with rapamycin, primary screen, strain BY4716, OD600, 96 h (AID 1091); details: higher = more signal, called active from +8 up or from −8 down; further: test concentration not given here
[5] = target: Torsin-1A-interacting protein 2 (Homo sapiens) (UniProt Q8NFQ8); assay: LULL1 binders on small-molecule microarray, primary screen, cell lysate, human LULL1 lysate, 635/667 nm fluorescence (AID 1092); details: hLULL1 lysate binding, 635 nm fluorescence, higher = more signal;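 further: probe is lysate of COS7 cells overexpressing human LULL1; score merges per-feature 667 nm fluorescence with signal-to-noise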
[6] = E. coli growth modulation, two-sided OD650, primary screen, E. coli filamentation project, strain DRC41, 24 h (AID 1093); details: OD650, 24 h, higher = more signal, called active from +8 up or from −8 down;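 further: MC1000 strain lacking acrAB efflux and sulA so SOS filamentation is blocked; test concentration not given here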
[7] = small-molecule microarray binders of probe aLefty2, primary screen, biochemical, biotinylated probe, 635/667 nm fluorescence (AID 1094); details: higher = more signal;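 further: score merges spot fluorescence near 667 nm with spot signal-to-noise ratio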
[8] = test system: Noggin (protein binding on small-molecule microarray); assay: Noggin binders on small-molecule microarray, primary screen, biochemical, 635/667 nm fluorescence (AID 1095); details: 635 nm fluorescence, higher = more signal;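 further: score merges 667 nm feature fluorescence with signal to noise over triplicate slides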
[9] = target: Neurogenic locus notch homolog protein 3 (Homo sapiens) (UniProt Q9UM47); assay: NOTCH3 binders on small-molecule microarray, primary screen, biochemical, 635/667 nm fluorescence (AID 1096); details: NOTCH3 binding, 635 nm fluorescence, higher = more signal
[10] = small-molecule microarray binders of probe aEGFR, primary screen, biochemical, biotinylated probe, 635/667 nm fluorescence (AID 1097); details: higher = more signal;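 further: probe is a biotinylated anti-EGFR antibody binding compounds printed on slides; score combines fluorescence near 667 nm and signal to noise of each spot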

Chain of Torsin-1A-interacting protein 2 (Homo sapiens) (Q8NFQ8 whole entry, looked up): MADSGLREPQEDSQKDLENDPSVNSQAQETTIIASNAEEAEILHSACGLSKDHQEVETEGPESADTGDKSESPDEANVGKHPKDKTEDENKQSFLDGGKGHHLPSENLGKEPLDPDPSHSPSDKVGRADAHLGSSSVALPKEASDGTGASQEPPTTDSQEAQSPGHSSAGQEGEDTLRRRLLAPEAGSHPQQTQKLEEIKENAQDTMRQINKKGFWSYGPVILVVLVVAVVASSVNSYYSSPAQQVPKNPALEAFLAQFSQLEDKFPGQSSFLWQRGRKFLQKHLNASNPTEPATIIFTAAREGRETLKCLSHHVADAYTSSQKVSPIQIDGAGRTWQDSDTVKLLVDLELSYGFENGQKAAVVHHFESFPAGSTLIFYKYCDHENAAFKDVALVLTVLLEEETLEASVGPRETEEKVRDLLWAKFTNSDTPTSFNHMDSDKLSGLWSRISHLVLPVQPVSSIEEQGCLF
Chain of Neurogenic locus notch homolog protein 3 (Homo sapiens) (Q9UM47 whole entry, looked up): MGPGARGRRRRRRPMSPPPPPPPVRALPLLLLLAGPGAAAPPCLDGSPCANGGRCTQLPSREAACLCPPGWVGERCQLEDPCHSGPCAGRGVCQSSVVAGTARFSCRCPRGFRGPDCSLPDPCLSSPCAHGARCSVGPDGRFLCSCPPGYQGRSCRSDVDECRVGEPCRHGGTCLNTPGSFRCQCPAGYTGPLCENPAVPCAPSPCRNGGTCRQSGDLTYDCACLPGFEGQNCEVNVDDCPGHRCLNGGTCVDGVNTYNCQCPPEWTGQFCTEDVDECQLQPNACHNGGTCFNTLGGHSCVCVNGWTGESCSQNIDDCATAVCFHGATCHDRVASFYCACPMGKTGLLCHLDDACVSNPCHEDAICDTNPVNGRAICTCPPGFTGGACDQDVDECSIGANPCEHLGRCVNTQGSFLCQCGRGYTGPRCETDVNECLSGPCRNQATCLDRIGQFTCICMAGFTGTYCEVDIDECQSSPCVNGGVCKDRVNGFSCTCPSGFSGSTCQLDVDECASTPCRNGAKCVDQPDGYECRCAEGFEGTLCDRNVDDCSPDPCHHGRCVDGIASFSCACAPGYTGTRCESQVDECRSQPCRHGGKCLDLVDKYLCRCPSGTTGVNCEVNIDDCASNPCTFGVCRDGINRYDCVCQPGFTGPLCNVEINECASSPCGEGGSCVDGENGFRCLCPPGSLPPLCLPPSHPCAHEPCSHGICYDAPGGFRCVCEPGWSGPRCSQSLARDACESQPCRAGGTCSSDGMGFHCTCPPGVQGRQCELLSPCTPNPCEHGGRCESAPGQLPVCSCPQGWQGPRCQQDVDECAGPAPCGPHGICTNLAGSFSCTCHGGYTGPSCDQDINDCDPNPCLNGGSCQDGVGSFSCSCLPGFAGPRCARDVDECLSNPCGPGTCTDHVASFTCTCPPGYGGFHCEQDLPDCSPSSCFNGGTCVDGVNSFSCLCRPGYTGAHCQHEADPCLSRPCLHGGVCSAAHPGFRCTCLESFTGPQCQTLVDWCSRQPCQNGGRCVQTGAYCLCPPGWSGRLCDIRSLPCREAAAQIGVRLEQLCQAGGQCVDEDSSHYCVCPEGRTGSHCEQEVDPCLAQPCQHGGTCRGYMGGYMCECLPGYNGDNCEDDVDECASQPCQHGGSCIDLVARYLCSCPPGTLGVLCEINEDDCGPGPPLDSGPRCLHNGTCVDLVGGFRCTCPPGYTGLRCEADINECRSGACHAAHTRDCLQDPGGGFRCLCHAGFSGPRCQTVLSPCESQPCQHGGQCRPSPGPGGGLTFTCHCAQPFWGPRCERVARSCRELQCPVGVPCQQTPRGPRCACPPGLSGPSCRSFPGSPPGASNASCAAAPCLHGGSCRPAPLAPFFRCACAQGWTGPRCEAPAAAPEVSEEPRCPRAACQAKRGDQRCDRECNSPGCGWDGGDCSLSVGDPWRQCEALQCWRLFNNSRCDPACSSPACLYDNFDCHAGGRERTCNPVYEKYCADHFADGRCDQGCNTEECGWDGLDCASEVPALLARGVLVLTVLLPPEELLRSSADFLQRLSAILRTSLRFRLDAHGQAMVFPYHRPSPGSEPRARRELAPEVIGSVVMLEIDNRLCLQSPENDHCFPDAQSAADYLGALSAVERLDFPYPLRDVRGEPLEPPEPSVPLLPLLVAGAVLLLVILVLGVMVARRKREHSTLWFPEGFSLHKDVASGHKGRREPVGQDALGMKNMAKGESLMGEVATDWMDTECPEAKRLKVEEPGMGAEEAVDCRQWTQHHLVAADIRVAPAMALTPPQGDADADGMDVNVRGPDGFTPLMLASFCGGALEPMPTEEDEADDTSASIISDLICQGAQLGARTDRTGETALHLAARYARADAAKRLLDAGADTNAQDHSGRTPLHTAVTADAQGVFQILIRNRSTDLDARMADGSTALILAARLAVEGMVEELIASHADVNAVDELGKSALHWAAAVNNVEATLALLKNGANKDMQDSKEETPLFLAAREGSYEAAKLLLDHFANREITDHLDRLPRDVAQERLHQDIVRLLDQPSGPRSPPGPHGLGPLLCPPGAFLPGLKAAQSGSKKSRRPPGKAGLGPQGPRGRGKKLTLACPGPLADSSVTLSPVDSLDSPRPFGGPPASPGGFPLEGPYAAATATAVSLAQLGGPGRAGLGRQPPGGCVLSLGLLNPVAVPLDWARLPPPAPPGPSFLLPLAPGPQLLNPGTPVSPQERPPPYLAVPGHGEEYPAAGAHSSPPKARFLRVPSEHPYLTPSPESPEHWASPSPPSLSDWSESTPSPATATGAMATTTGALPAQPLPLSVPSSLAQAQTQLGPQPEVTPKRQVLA

SMILES | composite z-score [1] | z-score [2] | z-score [3] | z-score [4] | composite z-score [5] | z-score [6] | composite z-score [7] | composite z-score [8] | composite z-score [9] | composite z-score [10]
C=CCC(OC(C)=O)[C@@H]1[C@@H](N(Cc2cc3ccccc3o2)C(=O)c2ccc(-c3ccccc3)cc2)c2cc(OCCCO)ccc2N1C(=O)c1ccc2ccccc2n1 (stereo not given in full) | -0.766 | 0.806 (inactive) | 0.0887 (inactive) | 1.16 (inactive) | 0.607 | 0.859 (inactive) | -0.072 | 0.0917 | -0.781 | -0.0151
COc1cc2c(cc1O)C(C1CC1)N(Cc1ccc([N+](=O)[O-])o1)CC2 (stereo not given) | 0.287 | -0.123 (inactive) | -3.53 (inactive) | -2.16 (inactive) | 1.85 | -1.16 (inactive) | -0.0046 | -0.2 | 0.903 | -0.0734
CCOC(=O)C1=CC[C@@H](c2ccccc2)N(S(=O)(=O)c2ccc(C)cc2)[C@H]1C#N | 0.811 | 0.0536 (inactive) | -1.06 (inactive) | 0.281 (inactive) | 2.99 | -0.121 (inactive) | -0.0179 | -0.14 | 0.612 | 0.0985
CC(C)C[C@@H]1NC(=O)C([C@@H](C)OCc2ccccc2)NC(=O)[C@@]23C(=O)N[C@@H](Cc4ccccc4)C2[C@H](C)[C@@]2(C)O[C@H]2C3/C=C/CC/C=C/CNC1=O (stereo not given in full) | 1.55 | -0.404 (inactive) | -1.07 (inactive) | -1.28 (inactive) | 1.82 | 0.957 (inactive) | -0.129 | 1.18 | 0.767 | -0.0512
CCOC(=O)C[C@H]1[C@H](OC(=O)Cc2ccc3c(c2)OCO3)[C@@H](NC(=O)c2ccccc2)c2cc(OCCCO)ccc2N1C(=O)Cc1ccc(OC)cc1 | 0.498 | -2.62 (inactive) | -0.91 (inactive) | -0.602 (inactive) | 0.837 | -0.429 (inactive) | -0.0915 | 0.0752 | 0.206 | -0.0978
[N-]=[N+]=Nc1ccccc1[C@@H]1OC(c2ccc(OCCCO)cc2)=N[C@]1(Cc1ccccc1)C(N)=O | -0.0138 | 0.622 (inactive) | -1.21 (inactive) | -0.026 (inactive) | 2.04 | 1.74 (inactive) | 0.0529 | -0.231 | 0.383 | 0.224
CN1C=C(C(=O)OCCS(C)(=O)=O)C(C(=O)OCCS(C)(=O)=O)=CC(CCCO)=CC1c1ccc(CN2CCCC2)cc1 (stereo not given) | 1.48 | 0.897 (inactive) | -6.78 (inactive) | -0.781 (inactive) | 3.06 | 0.0324 (inactive) | 0.383 | 0.845 | 0.984 | 0.273
COc1cccc(OC)c1C(=O)O[C@H]1[C@@H]2OC(=O)[C@H](Cc3cccc(Br)c3)C/C=C/C[C@@H](Cc3cccc(Br)c3)C(=O)O[C@H]2[C@@H](OC)O[C@@H]1CO | 1.4 | -0.372 (inactive) | -0.246 (inactive) | 0.231 (inactive) | 1.08 | -1.17 (inactive) | -0.0711 | 0.8 | 0.541 | -0.0678
C=CC[C@]1(C(=O)OC)N=C(c2ccc(OCCCO)cc2)O[C@H]1c1ccccc1N=[N+]=[N-] | 1.54 | -0.747 (inactive) | -0.652 (inactive) | 1.35 (inactive) | 3.36 | -0.225 (inactive) | 0.529 | 1.41 | 1.08 | 0.686
CCCCNC(=O)c1ccc(C#C[Si](C)(C)C)c(OC(C)=O)c1 | 0.305 | 0.453 (inactive) | -2.02 (inactive) | -0.973 (inactive) | -0.092 | 1.54 (inactive) | -0.0926 | 0.309 | -0.174 | -0.096
C=CCOC(=O)[C@H]1[C@@H]2C(=O)O[C@@H](c3ccccc3)[C@@H](c3ccccc3)N2[C@@H](c2ccc(OCCOC(=O)[C@@H]3C[C@@H]4C(=O)N[C@@H](Cc5ccccc5)C(=O)N4[C@@H]3c3ccc(O)cc3)cc2)[C@]12C(=O)Nc1ccccc12 | 1.55 | 0.455 (inactive) | -0.113 (inactive) | 3.75 (inactive) | 2.13 | 0.0664 (inactive) | -0.151 | 1.65 | 0.758 | -0.0929
C=CCC(OC(C)=O)[C@@H]1[C@@H](N(Cc2ccc(-c3ccccc3)cc2)C(=O)c2ccc(C)cc2)c2cc(OCCCO)ccc2N1C(=O)c1ccc2ccccc2c1 (stereo not given in full) | 0.0718 | -2.33 (inactive) | -0.326 (inactive) | -0.693 (inactive) | 0.327 | 1.34 (inactive) | -0.173 | 0.166 | 0.305 | -0.139
CC(C)C[C@H]1NC(=O)[C@H](Cc2ccccc2)NC(=O)[C@@]23C(=O)N[C@@H](Cc4ccccc4)C2[C@H](C)[C@@]2(C)O[C@H]2C3/C=C/C/C=C\CNC1=O (stereo not given in full) | 1.21 | -1.12 (inactive) | -0.667 (inactive) | -0.302 (inactive) | 1.46 | -1.03 (inactive) | -0.123 | 0.426 | 0.852 | -0.0968
CCCC=C(CCC)[C@@H](NC(=O)c1ccccc1)c1ccc(C(=O)OC)cc1 | 0.661 | -0.532 (inactive) | -1.5 (inactive) | -0.938 (inactive) | 2.56 | 0.689 (inactive) | 0.688 | 0.748 | 0.997 | 0.23
C=CC[C@]1(C(=O)NCCCOC)N=C(c2ccc(OCCCO)cc2)O[C@H]1c1ccccc1 | 0.36 | -0.193 (inactive) | -0.266 (inactive) | -0.739 (inactive) | 3.29 | 0.753 (inactive) | 0.037 | -0.0071 | -0.0832 | -0.146
